# Screening results deposited in PubChem BioAssay by several laboratories.
# Shown are actives, neighbours in structure and some others; about 12% of the full set was active somewhere.
# L major viab: Leishmania major promastigote growth inhibition | Leishmania major promastigotes, resazurin fluorescence viability | inhibition, % at 10 µM | 9% of 200,000 active | AID 1063; in the data active = inhibition above about 50%;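 note: promastigotes grown with compound for 44 hours at 28 °C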
# ROMK mod: human ROMK K+ channel modulation, primary screen; P48048; Tet-inducible ROMK, thallium flux fluorescence; actives lie on both sides; B-score at 10 µM; 2% of 130,000 active;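 active = signal ratio slope over the read window, or its plate-corrected B-score, at least 3 SD from the plate mean, either direction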;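 note: B-score of the F/F0 ratio slope over 7 to 12 s after thallium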
# Target sequence (P48048 whole entry, looked up): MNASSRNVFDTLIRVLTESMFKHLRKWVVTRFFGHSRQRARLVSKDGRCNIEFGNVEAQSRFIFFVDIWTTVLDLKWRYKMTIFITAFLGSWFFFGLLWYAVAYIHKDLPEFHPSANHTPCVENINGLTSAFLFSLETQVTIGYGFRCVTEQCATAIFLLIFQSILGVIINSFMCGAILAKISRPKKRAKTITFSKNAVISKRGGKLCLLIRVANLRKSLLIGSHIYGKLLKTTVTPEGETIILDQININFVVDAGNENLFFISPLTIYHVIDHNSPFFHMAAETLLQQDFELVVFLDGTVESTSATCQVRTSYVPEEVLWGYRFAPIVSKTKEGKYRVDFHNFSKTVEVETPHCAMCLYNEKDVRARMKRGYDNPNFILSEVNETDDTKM
# Insulin prom inh: TRM-6 insulin promoter activity inhibition; 0.9% of 130,000 active; AID 1273; TRM-6 cells (human fetal islet line), insulin promoter-eGFP reporter, imaging; reporter expression induced with tamoxifen; inhibition, % at 2 µM;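 active = inhibition above the mean plus 3 SD, with well images judged a real hit on visual review, cut at about 60% in these data, passing the limit was not always enough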
# Insulin prom up: MIN6 insulin promoter up-regulation; MIN6 insulin promoter-GFP reporter, high-content imaging; stronger effect = higher value; z-score at 5 µM; 0.3% of 190,000 active; AID 1625;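 active = z-score above 3 at 5 µM with at least 500 cells counted in the well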
# Cl transport mod: modulates chloride dependent transport by human KCC2; AID 1456; Q9H2X9; B-score of Tl+ flux slope (higher = more flux/activation; lower = inhibition) at 10 µM; 2.2% of 190,000 active; KCC2 cells, thallium flux FluoZin-2 fluorescence;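 active = thallium flux slope and its plate-corrected score both differing from the plate sample mean at a set confidence after two filtering rounds, in either direction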;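 note: slope of fluorescence scaled to starting intensity during 10 to 20 s after thallium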
# WT yeast gro inh: growth inhibition of WT yeast, mitochondrial fusion screen; mitochondrial fusion phenotypic screen, WT strain; inhibition, % at 10 µM; 2.1% of 190,000 active; in the data active = inhibition above about 58%; tested in S. cerevisiae
# Numbers stand for hits; - = inactive; ? = inconclusive; . = not tested or not shown.
SMILES,L major viab,ROMK mod,Insulin prom inh,Insulin prom up,Cl transport mod,WT yeast gro inh
CCN1CCN(C(=O)CN(CCc2ccccc2)S(C)(=O)=O)CC1,-,-,.,.,-,-
Fc1ccc(C(c2nnnn2CCc2ccccc2)N2CCCc3ccccc32)cc1 (stereo not given),76,-,.,-,-,-
CCOC(=O)c1c(NC(=O)C(=O)N/N=C/c2ccccc2O)sc2c1CCCCC2,99,.,-,-,-,-
COc1ccc(-n2ncc3c(NCc4ccco4)ncnc32)cc1,-,-,.,-,.,68.5
CN(C)C(=O)CN(c1ccc2c(c1)OCO2)S(C)(=O)=O,-,.,71,3.6,-,-
COc1ccc(-c2ccc(=O)n(Cc3ccc([N+](=O)[O-])cc3)n2)cc1,-,-,-,-,-,-
O=c1oc(-c2cccs2)nc2sc3c(c12)CCCC3,-,-,68,-,.,-
C=CCN(CC=C)C(=O)c1ccc(OC2CCN(Cc3ccccn3)CC2)cc1,59,-,.,-,-,-
CCCc1ccc(-c2cc(C(=O)N/N=C/c3ccc([N+](=O)[O-])o3)c3ccccc3n2)cc1,100,-,-,.,-,63
O=C(c1ccc2ccccc2c1)C1CCCN(C(=O)c2noc3c2CCCC3)C1 (stereo not given),-,-,.,-,-,-
CCc1ccc(C2=NN(CCC(=O)NC(C)CCc3ccccc3)C(=O)CC2)cc1 (stereo not given),95,-,-,-,-,-
O=C(C1CCCN(S(=O)(=O)c2cnc[nH]2)C1)N1CCN(Cc2ccccc2)CC1 (stereo not given),-,.,.,-,.,-
CCOc1cc2nc(-c3ccc(OC)c(OC)c3)nc(NCCCN3CCOCC3)c2cc1OC,54,-,-,-,.,-
COc1ccccc1NC(=O)Nc1ccc(-n2ccc(C(F)(F)F)n2)cc1,.,.,.,-,-,.
Cc1ccc2sc(N(CCCN(C)C)C(=O)CN3C(=O)c4ccccc4C3=O)nc2c1C,-,-,-,-,-,94.2
S=C(Nc1ccc(Cl)cc1)N1CCN(Cc2ccccc2)CC1,-,-,.,.,-,-
COc1ccccc1NS(=O)(=O)c1cccc(C(=O)N/N=C/c2cn(-c3ccccc3)nc2-c2ccccc2)c1,53,-,-,-,-,-
COc1ccc(CCNC(=S)Nc2ccc(C)cc2C)cc1,-,.,-,-,-,69
CCN1CCN(c2cc(C)c3cc(NC(=O)c4ccccc4F)ccc3n2)CC1,51,.,.,?,-,-
c1ccc2[nH]c(N3CCOCC3)nc2c1,-,.,61,-,-,-
O=C(CNC(=O)/C=C/c1ccccc1)N=Nc1c(O)n(Cc2ccccc2)c2ccccc12,-,.,.,-,-,-
O=P(c1ccccc1)(c1ccccc1)C(O)c1ccncc1 (stereo not given),-,-,.,-,.,-
CC1(C)C/C(=N\NC(=S)Nc2ccccc2F)c2cc(O)ccc2O1,79.7,-,.,-,-,-
Cc1cccc(NC(=S)NC(=O)c2ccco2)n1,-,.,-,.,28,-
Cc1ccc2nc(NC(=S)NC(=O)c3cccs3)sc2c1,59,.,-,-,9.2,-
SMILES,L major viab,ROMK mod,Insulin prom inh,Insulin prom up,Cl transport mod,WT yeast gro inh
CCN(CC)S(=O)(=O)c1cccc(NC(=O)c2cncc(Br)c2)c1,98.9,-,.,-,-,-
Cc1ccc(Cl)cc1N1CCN(CC(=O)NC2CCCc3ccccc32)CC1 (stereo not given),-,-,-,-,-,74
CCOc1ccc(-n2c(SCc3ccc([N+](=O)[O-])cc3)nnc2-c2ccccc2)cc1,92,-,-,-,-,-
Cc1cccc2sc(NNC(=O)c3ccc(S(=O)(=O)N4CCc5ccccc5C4)cc3)nc12,99.2,-,70.7,-,-,-
COCC(C)NS(=O)(=O)c1ccc(C)cc1 (stereo not given),-,-,-,-,-,-
COc1ccc(C)cc1-n1nnnc1SCC(=O)Nc1cccnc1Cl,92.0,-,-,-,-,-
CN(C)c1nc(N)nc(-c2ccco2)n1,-,.,-,-,-,-
COc1ccc(Oc2c(-c3ccc(O)cc3O)n[nH]c2C)cc1,-,.,-,-,-,-
O=C(CCn1cnc2ccccc2c1=O)Nc1cccc(Cl)c1Cl,-,-,.,-,-,-
Cc1cc(N2CCCCC2)nc(-c2ccc(Br)cc2)n1,-,-,.,-,-,66
COc1ccc2occ(C(C)=O)c2c1,-,-,-,-,-,-
Cc1ccc2cc(C(c3nnnn3CC3CCCO3)N3CCc4ccccc4C3)c(=O)[nH]c2c1 (stereo not given),93.1,-,-,-,.,-
O=[N+]([O-])c1ccc(O)c(C=Nc2ccc3nc(-c4ccccc4)[nH]c3c2)c1,-,-,-,-,-,-
C/C(CC1CC2=C(CC1(C)C)C(C)(C)CCC2)=N\NC(N)=S (stereo not given),101,-,-,-,-,76
Cc1ccc(C(=O)N/C(=C\c2ccco2)C(=O)NCCc2c[nH]c3ccccc23)cc1,-,.,-,-,-,-
CC(C)NCC(O)COCCOc1ccc(Br)cc1 (stereo not given),-,-,-,-,.,-
CCN(CC(=O)Nc1ccc2c(c1)OCCO2)CC(=O)Nc1ccc2c(c1)OCO2,-,-,.,-,-,-
CCOC(=O)c1c(N)sc2c1CCC(C)C2 (stereo not given),-,.,.,-,-,-
CCOc1cc(CNc2ccc(Br)cc2)cc(Br)c1OCC(=O)NC(C)(C)C,-,-,-,-,-,-
Cc1ccc(OCC(=O)N/N=C/c2ccc([N+](=O)[O-])o2)cc1,100,.,-,-,-,-
Cc1ccccc1-c1nc(CN2CCC(C(=O)NC3CCN(Cc4ccccc4)CC3)CC2)c(C)o1,100,.,.,.,-,-
CCN(CC)Cc1cc(NC2=NS(=O)(=O)c3ccccc32)ccc1OC(=O)C(C)C,99.0,-,-,-,-,-
CC12COC3(C(=O)Nc4ccc5ccccc5c4)CC1CCC32C (stereo not given),-,-,.,-,-,77
COc1ccc(NC(=O)CC2C(=O)N(c3ccc(OC)cc3)C(=O)N2CCc2cccs2)cc1 (stereo not given),-,.,-,-,-,-
COc1cc(NS(C)(=O)=O)c(OC)cc1NC(=O)c1cccc(F)c1,-,.,.,-,.,-
SMILES,L major viab,ROMK mod,Insulin prom inh,Insulin prom up,Cl transport mod,WT yeast gro inh
O=C(O)c1ccccc1Sc1ncnc2sccc12,.,.,.,-,-,.
COc1ccc(OCC(=O)Nc2ccc(N3CCOCC3)cc2)c([N+](=O)[O-])c1,-,-,-,-,-,-
O=C(CCc1nnc(-c2ccc3c(c2)OCO3)o1)NC(c1ccccn1)C(F)(F)F (stereo not given),-,-,.,-,-,-
Cc1ccccc1Nc1nnc(SCC(=O)N(C)C2CCS(=O)(=O)C2)s1 (stereo not given),-,-,-,-,-,-
Cc1cccc(C)c1NC(=S)NC(=O)c1ccc(Br)o1,-,2.1,.,-,192,-
CN(C)CCCN(Cc1ccccc1)C(=S)Nc1cccc(C(F)(F)F)c1,60,.,.,-,-,-
O=C(Nc1ccc2c(c1)OCCO2)c1ccco1,-,.,-,-,-,-
CCN(C(=O)CSc1nnc(Cn2nnc3ccccc32)o1)c1nc(-c2ccccc2)cs1,-,-,-,-,.,-
O=S(=O)(c1ccc(OCC(O)CN2CCN(c3ccc(F)cc3)CC2)cc1)N1CCOCC1 (stereo not given),-,.,.,-,-,-
